Measured values from PubChem BioAssay (NCATS).
Several values for one entry are separate records, joined by “and”; a condition that tells them apart may be missing. Equal values may be shown once. Records with an inconclusive call do not appear. Activity calls are given as the source filed them. Unless noted, calls follow the shape of the dose curve; as a rule, active = well fitted curve in the direction sought with a large enough effect; inconclusive = small, poorly fitted or top-dose-only effect, or another doubt; inactive = no such curve, though single readings can be large; an effect the other way counts as inactive or inconclusive.

Experiments:
[1] = target: Glucagon-like peptide 1 receptor (Homo sapiens) (UniProt P43220); test: qHTS of GLP-1 Receptor Agonists: LOPAC Validation (AID 624148);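 also: luminescence from a luciferase reporter switched on by cAMP; 0% is about no effect; higher luminescence signal means agonism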
Chain of Glucagon-like peptide 1 receptor (Homo sapiens) (P43220 whole entry, looked up): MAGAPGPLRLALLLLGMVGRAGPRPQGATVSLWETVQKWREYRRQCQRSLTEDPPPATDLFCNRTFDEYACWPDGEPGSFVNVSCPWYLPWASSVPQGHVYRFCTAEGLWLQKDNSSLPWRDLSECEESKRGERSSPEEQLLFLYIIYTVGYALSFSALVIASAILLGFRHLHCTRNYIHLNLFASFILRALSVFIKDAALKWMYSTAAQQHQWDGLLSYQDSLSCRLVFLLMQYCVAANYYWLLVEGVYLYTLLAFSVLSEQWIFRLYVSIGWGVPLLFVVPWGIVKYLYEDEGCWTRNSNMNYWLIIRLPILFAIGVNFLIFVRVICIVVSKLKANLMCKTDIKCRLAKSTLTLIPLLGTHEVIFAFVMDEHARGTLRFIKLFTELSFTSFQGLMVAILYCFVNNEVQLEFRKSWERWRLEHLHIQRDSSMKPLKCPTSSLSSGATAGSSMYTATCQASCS
Summary of the method: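 Agonism scored as increased luciferase luminescence driven by cAMP in HEK293 clones carrying GLP-1R. Cells settled 12 hours, received compound for 4-6 hr at 37 deg C, 5% CO2, and were read after 12 min detection reagent at RT.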

[2] = qHTS of Nrf2 Activators: LOPAC Validation (AID 624149); also: 0% is about no effect
Summary of the method: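 AREc32_Fluc cells, 1000/well in OPTI-MEM with 5% FBS, grown overnight, then exposed to compounds for 24 hr at 37 deg C, 5% CO2. ARE-driven firefly luciferase read by Steady-Glo luminescence after 30 min at RT.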

[3] = HTS Assay for Allosteric Antagonists of the Human D2 Dopamine Receptor: Hit Validation in HTRF (AID 624455); also: potency is read from the fitted curve at half-maximal effect;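 also: stable D1 dopamine receptor cell line scored for blocking the D1 response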
Summary of the method: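 Hit validation in cells stably expressing the D1 dopamine receptor, run in HTRF format. Compounds were tested for their ability to inhibit the D1-mediated response.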

[4] = qHTS Assay for Identification of Small Molecule Agonists for NFkB Signaling Pathway. (AID 624478); also: 0% is about no effect
Summary of the method: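 NFkB-bla ME-180 cells carry a beta-lactamase reporter. They received compound plus TNF alpha at 10 pM final (its EC50) for 5 h at 37 C. Reporter activity was read as 460/530 nm emission ratio after 2 h LiveBLAzer substrate loading.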

[5] = qHTS Assay for Identification of Small Molecule Antagonists for NFkB Signaling Pathway. (AID 624479; calls by dose curve;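 also: pathway stimulated with TNF alpha; potency is read from the fitted curve at half-maximal effect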); details: NFkB pathway reporter cell assay, antagonist mode
[6] = Cell Proliferation Assay against the TMD8 Cell Line (AID 651645); details: TMD8 DLBCL cell line proliferation/viability; at 46.1 µM (top of the series);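 also: cells exposed to compound for 48 h before reading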
Summary of the method: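 TMD8 cells, 500/well in RPMI with 5% FBS, dosed immediately and grown 48 h at 37 C, 5% CO2. CellTiter-Glo luminescence normalised to DMSO 100% and 9.2 uM bortezomib (final) 0%.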

[7] = Cell Proliferation Assay against the HBL1 Cell Line (AID 651646); details: HBL1 DLBCL cells; at 46.1 µM (top of the series);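 also: cells exposed to compound for 48 h before reading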
Summary of the method: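 Luminescent ATP read-out (CellTiter-Glo) after 48 h compound exposure of HBL1 cells at 37 °C; percent activity was scaled between DMSO as 100% and 9.2 uM bortezomib (final) as 0%.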

[8] = Cell Proliferation Assay against the TMD8 Cell Line (Caspase readout at 16 hrs) (AID 651712); details: TMD8 lymphoma cells, caspase activation luminescence; also: potency is read from the fitted curve at half-maximal effect
Summary of the method: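 Apoptotic response of TMD8 cells was judged from caspase 3/7 activation following a 16 hour compound incubation at 37 °C. Luminescent signal was converted to percent activity, with DMSO set as 0% and 9.2 uM final bortezomib as 100%.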

[9] = qHTS assay for small molecule agonists of the antioxidant response element (ARE) signaling pathway (AID 651741; active = well fitted activation curve with a large enough effect in the signal ratio; the % refers to the signal ratio; also: potency is read from the fitted curve at half-maximal effect; as to activation: % of control where 0% means no effect)
Summary of the method: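 Quantitative HTS in HepG2 cells stably expressing an ARE-beta-lactamase reporter; 16 h compound exposure at 37 C, followed by 2 h room-temperature incubation with LiveBLAzer B/G FRET substrate and fluorescence measurement.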

[10] = qHTS assay for small molecule activators of the p53 signaling pathway (AID 651743; active = well fitted activation curve with a large enough effect in the signal ratio, not every such curve was filed as active; the % refers to the signal ratio; also: potency is read from the fitted curve at half-maximal effect; as to activation: % of control where 0% means no effect); details: HCT-116 p53RE-bla, beta-lactamase FRET ratio, 16 h; activation: stronger effect = higher value
Summary of the method: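 Read-out is fluorescence intensity from the LiveBLAzer B/G FRET substrate, added for 2 hours at room temperature after HCT-116 p53RE-bla cells had been incubated with compounds for 16 hours at 37 C.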

[11] = qHTS assay for small molecule activators of the nuclear factor-kappa B (NF-kB) signaling pathway (AID 651749; active = well fitted activation curve with a large enough effect in the signal ratio; the % refers to the signal ratio; also: % of control where 0% means no effect); details: NF-kB-bla ME-180 cells, beta-lactamase FRET ratio, 16 h; stronger effect = higher value
Summary of the method: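 Readout: beta-lactamase reporter driven by an NF-kB response element, detected fluorescently as loss of FRET. Cells were the ME-180 line, treated 16 hr at 37C with pin-transferred compound.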

[12] = qHTS assay for small molecule disruptors of the mitochondrial membrane potential - 1 hr assay (AID 651754; calls by dose curve; also: nearly all actives have a fitted effect of over 35% in size; also: potency is read from the fitted curve at half-maximal effect)
Summary of the method: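 HepG2 cells, attached overnight, were exposed to compound for 1 hr at 37C, then stained 30 min with a potentiometric dye. Ratio of red aggregate (590nm) to green monomer (535nm) fluorescence reports membrane potential; collapse shifts signal toward green.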

[13] = qHTS assay for small molecule disruptors of the mitochondrial membrane potential - 5 hr assay (AID 651755; calls by dose curve; also: nearly all actives have a fitted effect of over 40% in size; also: potency is read from the fitted curve at half-maximal effect)
Summary of the method: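 HepG2, 2,000 cells/well, overnight attach; cpd or DMSO 5 hr, 37C/5% CO2; Mito-MPS 30 min 37C; fluor 490/535 + 540/590 nm.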

[14] = target: Tumor necrosis factor (Homo sapiens) (UniProt P01375); test: qHTS assay to identify small molecules that stimulate Tumor Necrosis Factor-alpha (TNF-alpha) secretion (AID 651757; active = well fitted curve in the direction sought with a large enough effect in the signal ratio; the % refers to the signal ratio; also: 0% is about no effect)
Chain of Tumor necrosis factor (Homo sapiens) (P01375 whole entry, looked up): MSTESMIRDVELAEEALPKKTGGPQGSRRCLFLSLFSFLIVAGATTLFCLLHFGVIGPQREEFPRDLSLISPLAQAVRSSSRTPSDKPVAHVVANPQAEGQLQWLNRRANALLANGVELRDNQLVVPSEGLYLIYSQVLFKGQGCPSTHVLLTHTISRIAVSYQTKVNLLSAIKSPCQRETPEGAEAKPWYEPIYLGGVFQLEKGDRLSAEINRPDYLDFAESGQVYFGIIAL
Summary of the method: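 THP-1 cells (3000/well) exposed to compounds 17 hrs at 37 C. Secreted TNF-alpha detected by HTRF with cryptate- and XL665-labeled anti-TNF-alpha antibodies after 3 hr at room temperature.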

[15] = qHTS assay for environmental chemicals that activate the Aryl hydrocarbon Receptor (AhR) signaling pathway (AID 651777); details: 1A2-DRE human hepatoma cells, luciferase, 24 h; activation: stronger effect = higher value; also: % of control where 0% means no effect; nearly all actives have a fitted effect of over 15% in size
Summary of the method: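 Luminescence (One-Glo, 30 min, room temperature) reports AhR-driven luciferase in stably transfected human hepatoma cells bearing DRE and CYP1A2 promoter. Cells (1,200/well) were treated with compound for 24 hr at 37 C in qHTS format.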

[16] = target: Peroxisome proliferator-activated receptor alpha (Homo sapiens) (UniProt Q07869); test: qHTS assay for small molecule agonists of the peroxisome proliferator-activated receptor alpha (PPARalpha) signaling pathway (AID 651778); details: PathHunter PPARalpha complementation, chemiluminescence, 6 h; stronger effect = higher value; also: % of control where 0% means no effect
Chain of Peroxisome proliferator-activated receptor alpha (Homo sapiens) (Q07869 whole entry, looked up): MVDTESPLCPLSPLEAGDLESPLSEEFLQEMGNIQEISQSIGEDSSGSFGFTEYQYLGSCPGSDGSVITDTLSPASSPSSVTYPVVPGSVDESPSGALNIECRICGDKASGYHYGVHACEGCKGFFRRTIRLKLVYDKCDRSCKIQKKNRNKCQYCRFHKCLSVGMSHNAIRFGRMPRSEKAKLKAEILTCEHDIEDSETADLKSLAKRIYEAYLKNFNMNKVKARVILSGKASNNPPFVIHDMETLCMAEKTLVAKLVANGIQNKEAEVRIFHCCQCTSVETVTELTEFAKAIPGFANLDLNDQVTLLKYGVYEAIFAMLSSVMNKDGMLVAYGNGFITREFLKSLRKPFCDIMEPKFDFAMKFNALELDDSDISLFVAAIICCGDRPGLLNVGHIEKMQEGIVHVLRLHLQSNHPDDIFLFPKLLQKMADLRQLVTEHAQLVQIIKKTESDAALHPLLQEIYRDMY
Summary of the method: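 Chemiluminescence from complemented enzyme reported PPARalpha activation in cells after 6 hr of compound treatment at 37 C. The detection reagent was incubated for 60 min at room temperature, and compounds were scored as agonists.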

[17] = target: Nuclear receptor ROR-gamma (Homo sapiens) (UniProt P51449); test: qHTS assay for small molecule antagonists of the retinoid-related orphan receptor gamma (ROR-gamma) signaling pathway (AID 651802); also: nearly all actives have a fitted effect of over 60% in size; also: potency is read from the fitted curve at half-maximal effect
Chain of Nuclear receptor ROR-gamma (Homo sapiens) (P51449 whole entry, looked up): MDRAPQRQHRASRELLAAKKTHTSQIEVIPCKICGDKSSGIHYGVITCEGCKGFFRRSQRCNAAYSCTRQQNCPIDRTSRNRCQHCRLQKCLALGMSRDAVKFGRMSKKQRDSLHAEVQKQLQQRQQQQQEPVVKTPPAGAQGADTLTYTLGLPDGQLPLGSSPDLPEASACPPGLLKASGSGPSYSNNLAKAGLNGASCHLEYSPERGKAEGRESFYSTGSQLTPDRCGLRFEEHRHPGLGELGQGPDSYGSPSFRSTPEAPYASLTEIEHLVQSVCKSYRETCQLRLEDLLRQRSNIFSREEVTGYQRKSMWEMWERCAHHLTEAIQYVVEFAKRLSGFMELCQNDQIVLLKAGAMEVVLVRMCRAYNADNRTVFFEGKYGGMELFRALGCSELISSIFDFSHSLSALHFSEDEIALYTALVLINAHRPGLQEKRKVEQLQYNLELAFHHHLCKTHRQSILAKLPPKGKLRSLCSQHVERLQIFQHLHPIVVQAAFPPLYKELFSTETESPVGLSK
Summary of the method: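 CHO cells with TET-inducible ROR-gamma and RORE-luciferase reporter, dosed then doxycycline-induced. After 16 h at 37C, One-Glo luminescence read; decreased signal indicates antagonism.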

[18] = target: Tyrosine-protein kinase Yes (Homo sapiens) (UniProt P07947); test: qHTS for small molecule inhibitors of Yes1 kinase: Primary Screen (AID 686947);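 also: plate controls were DMSO with enzyme for no effect and no-enzyme DMSO wells for full effect; nearly all actives have a fitted effect of over 60% in size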
Chain of Tyrosine-protein kinase Yes (Homo sapiens) (P07947 whole entry, looked up): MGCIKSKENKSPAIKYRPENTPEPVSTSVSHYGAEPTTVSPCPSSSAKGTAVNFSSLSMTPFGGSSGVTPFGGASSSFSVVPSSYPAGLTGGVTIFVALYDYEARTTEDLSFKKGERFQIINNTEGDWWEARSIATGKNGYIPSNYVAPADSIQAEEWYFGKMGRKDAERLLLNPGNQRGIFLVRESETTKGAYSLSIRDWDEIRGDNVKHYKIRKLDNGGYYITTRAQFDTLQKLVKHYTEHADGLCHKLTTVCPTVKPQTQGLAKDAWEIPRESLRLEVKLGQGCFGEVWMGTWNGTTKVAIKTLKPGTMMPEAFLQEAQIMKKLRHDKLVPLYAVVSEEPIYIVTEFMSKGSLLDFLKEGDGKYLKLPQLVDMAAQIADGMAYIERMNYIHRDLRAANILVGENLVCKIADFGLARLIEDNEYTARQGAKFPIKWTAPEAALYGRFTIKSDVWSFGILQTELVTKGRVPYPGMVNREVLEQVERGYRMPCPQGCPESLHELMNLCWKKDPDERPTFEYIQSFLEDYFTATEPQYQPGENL
Summary of the method: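 Yes1 (4 nM) preincubated 20 min with compound, then 60 min room-temperature reaction with 0.1 mM ATP and 0.3 mg/mL poly(E4Y) in pH 7.5 Tris, 10 mM MgCl2. ADP measured by ADP-Glo luminescence, normalised to enzyme/no-enzyme controls.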

[19] = qHTS for small molecule inhibitors of Yes1 kinase: Counter Assay (AID 686950);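 also: no kinase present so only ADP-Glo detection of a fixed ADP amount is tested; luminescence from ADP-Glo reporting ADP in a fixed ATP and ADP mixture; 0% = DMSO wells with ATP plus ADP and -100% = ATP-only wells without ADP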
Summary of the method: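 Luminescence read-out from ADP-Glo quantifies a fixed ADP amount (0.02 mM ADP with 0.08 mM ATP) after 60 min at room temperature; signal is normalized between DMSO wells with ATP/ADP and with 0.1 mM ATP alone.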

[20] = qHTS assay to identify small molecules that stimulate interleukin-8 (IL-8) secretion (AID 651758; active = well fitted activation curve with a large enough effect in the signal ratio; the % refers to the signal ratio; also: potency is read from the fitted curve at half-maximal effect; as to activation: 0% is about no effect)
Summary of the method: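 Secreted IL-8 measured by TR-FRET sandwich (cryptate and XL665 antibodies) from THP-1 cells exposed to compound overnight (16 hrs, 37 C).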

Nc1ncn([C@@H]2O[C@H](CO)[C@@H](O)[C@H]2O)c(=O)n1
active: Potency [5] 16.8 µM | Potency [8] 14.8 µM | Potency [9] 1.37 µM and 1.88 µM | Potency [10] 6.31 µM | Potency [17] 3.35 µM
22.1%: viability, percent of control [7]
6.56%: viability (% of control) [6]
inactive: outcome [1] | outcome [2] | Potency [3] | outcome [4] | activation [11] -3.34% and -0.684% | Potency [12] | Potency [13] | outcome [14] | activation [15] 5.55% and 8.87% | max response [16] -2.48% and -2.55% | Potency [18] | outcome [19]

CCOC(=O)C1=C(C)NC(C)=C(C(=O)OC)C1c1cccc(Cl)c1Cl (centres undefined)
inactive: outcome [1] | outcome [2] | Potency [3]

C[N+](C)(C)CCOC(=O)CCC(=O)OCC[N+](C)(C)C
inactive: outcome [1] | outcome [2] | Potency [3]

Cc1cccc(C)c1NC(=O)C(C)N (centres undefined)
inactive: outcome [1] | outcome [2] | Potency [3]

CN(C)CC/C=C1\c2ccccc2COc2ccccc21
inactive: outcome [2] | Potency [3]

CC(C)(Oc1ccc(CCNC(=O)c2ccc(Cl)cc2)cc1)C(=O)O
inactive: outcome [1] | outcome [2] | Potency [3] | activation [11] -0.302% | activation [15] -0.0115% | max response [16] 9.62%

CCCCNC(=O)NS(=O)(=O)c1ccc(C)cc1
inactive: outcome [1] | outcome [2] | Potency [3] | Potency [9] | activation [10] -3.27% and -2.98% | Potency [12] | Potency [13] | outcome [14] | activation [15] 0.474% and 1.06% | max response [16] -9.3% and -3.45% | Potency [17]

C[C@@H](O)[C@H]1C(=O)N2C(C(=O)O)=C(SCCN=CN)C[C@H]12
inactive: outcome [1] | outcome [2] | Potency [3]

CN1CCN(C2=Nc3ccccc3Oc3ccc(Cl)cc32)CC1
inactive: outcome [1] | outcome [2] | Potency [3]

Cc1ccc(/C(=C\CN2CCCC2)c2ccccn2)cc1
inactive: outcome [1] | Potency [3]

C[C@H](CS)C(=O)N1CCC[C@H]1C(=O)O
inactive: outcome [2] | Potency [3]

NC(=O)N1c2ccccc2C=Cc2ccccc21
inactive: outcome [1] | outcome [2] | Potency [3] | Potency [9] | activation [11] -0.533% and -3% | outcome [14] | activation [15] 0.886% and -3.46% | max response [16] -1.1% and -0.275% | Potency [17]

O=c1[nH]c(=O)n([C@H]2C[C@H](O)[C@@H](CO)O2)cc1Br
inactive: outcome [1] | outcome [2] | Potency [3] | Potency [9] | activation [10] 3.27% | activation [11] 0.708% | outcome [14] | activation [15] 0.877% | max response [16] -2.48%
active: Potency [20] 53.1 µM

C[n+]1cc2c3c(ccc2c2ccc4cc5c(cc4c21)OCO5)OCO3
inactive: outcome [2]

COc1cc2c(cc1OC)-c1cc(=Nc3c(C)cc(C)cc3C)n(C)c(=O)n1CC2
inactive: outcome [2] | Potency [3]

OC(CCN1CCCCC1)(c1ccccc1)C1CCCCC1 (centres undefined)
inactive: outcome [1] | outcome [2] | Potency [3]

CCn1nc(C(=O)O)c(=O)c2cc3c(cc21)OCO3
inactive: outcome [1] | Potency [3]

CN1C(=O)CC[C@H]1c1cccnc1
inactive: outcome [2] | Potency [3]

CC[N+](C)(C)c1cccc(O)c1
inactive: outcome [2]

CN/C(=C\[N+](=O)[O-])NCCSCc1ccc(CN(C)C)o1
inactive: outcome [1] | Potency [3]

CCN(CC)CCCN(c1ccccc1)C1Cc2ccccc2C1
inactive: outcome [2] | Potency [3]

CNCCCN1c2ccccc2CCc2ccccc21
inactive: outcome [1] | Potency [3]

COC(=O)[C@H]1[C@H]2C[C@@H]3c4[nH]c5cc(OC)ccc5c4CCN3C[C@H]2C[C@@H](OC(=O)c2cc(OC)c(OC)c(OC)c2)[C@@H]1OC
inactive: outcome [1] | outcome [2] | Potency [3] | activation [10] 3.91% and 8.14% | outcome [14] | activation [15] 3.95% and 8.69% | max response [16] 4.44% and 8.97%
active: Potency [12] 21.1 µM | Potency [13] 26.6 µM

CN(C)[C@@H]1C(=O)C(C(N)=O)=C(O)[C@@]2(O)C(=O)C3=C(O)c4c(O)ccc(Cl)c4[C@@H](O)[C@H]3C[C@@H]12
inactive: outcome [2]

NC/C=C/C(=O)O
inactive: outcome [2] | Potency [3]

COc1ccc(CN(CCN(C)C)c2ccccn2)cc1
inactive: outcome [1] | outcome [2] | Potency [3] | Potency [20] | activation [15] 3.63% | max response [16] -5.33% | Potency [17]

Cc1nc2ccccn2c(=O)c1CCN1CCC(C(=O)c2ccc(F)cc2)CC1
inactive: outcome [2] | Potency [3]

CC(C(=O)O)c1ccc(CC2CCCC2=O)cc1 (centres undefined)
inactive: outcome [2] | Potency [3]

O=C(O)CN(CCN(CC(=O)O)CC(=O)O)CCN(CC(=O)O)CC(=O)O
inactive: outcome [1] | outcome [2] | Potency [3]

Cc1nc2c([nH]1)c(=O)n(C)c(=O)n2Cc1ccco1
inactive: outcome [2] | Potency [3]

CCn1cc(C(=O)O)c(=O)c2cc3c(cc21)OCO3
inactive: outcome [1] | outcome [2] | Potency [3]

CC(C)COCC(CN(Cc1ccccc1)c1ccccc1)N1CCCC1 (centres undefined)
inactive: outcome [2] | Potency [3]

CN1CCN(CC(=O)N2c3ccccc3C(=O)Nc3cccnc32)CC1
active: Potency [3] 3.66 µM
inactive: outcome [1] | outcome [2]
